Results as given in the antibiotic and cytotoxicity screens of Wong et al. (2023).
Hit rate of the full screen: of about 39,000 compounds, about 3,300 (8.5%) were called active. This excerpt belongs to a sample that is enriched for actives.

System: HepG2
Assay: cytotoxicity call (relative viability < 0.9)
Conditions: 10 µM

Q: `COc1ccc([N+](=O)[O-])cc1CNCCO` was tested. Which cytotoxicity call did it give?
A: inactive

Q: For `C[C@H]1CC/C=C\[C@H]2O[C@@]34C=CCN(CCN5CCOCC5)C(=O)[C@H]3N(CCO)C(=O)[C@@H]4[C@@H]2C(=O)O1`, which cytotoxicity call is on record?
A: inactive

Q: How did the cytotoxicity call turn out when `COCC#Cc1cnc2c(c1)C(=O)N([C@H](C)CO)C[C@H](C)[C@@H](CN(C)S(=O)(=O)c1cccc(OC)c1)O2` was run?
A: inactive

Q: With `CNC(=O)C(=O)NCCc1c[nH]c2ccccc12` as the compound, how does the cytotoxicity call read?
A: inactive

Q: Which cytotoxicity call does the source give for `C[C@H]1CN([C@@H](C)CO)C(=O)Cc2cc(NS(C)(=O)=O)ccc2O[C@H]1CN(C)C(=O)Nc1ccccc1` here?
A: inactive

Q: For `NCC[C@H]1CC[C@H](NC(=O)Nc2ccc(F)cc2)[C@H](CO)O1`, which cytotoxicity call is on record?
A: inactive

Q: How did the cytotoxicity call turn out when `C[C@@H]1CN([C@@H](C)CO)C(=O)Cc2cc(NC(=O)Cc3ccccc3)ccc2O[C@H]1CN(C)C(=O)Nc1ccc(C(F)(F)F)cc1` was run?
A: inactive

Q: With `COc1cc(O)c2c(=O)cc(C)oc2c1CC=C(C)C` as the compound, how does the cytotoxicity call read?
A: inactive

Q: `COc1ccccc1NC(=O)N(C)C[C@H]1Oc2ncc(Br)cc2C(=O)N([C@H](C)CO)C[C@H]1C` was tested. Which cytotoxicity call did it give?
A: inactive

Q: How did the cytotoxicity call turn out when `CC(=O)Oc1ccccc1C(=O)Nc1ccccc1` was run?
A: inactive

Q: `Cc1noc(C)c1S(=O)(=O)Nc1ccc2c(c1)C(=O)N([C@@H](C)CO)C[C@@H](C)[C@@H](CN(C)C(=O)Nc1ccccc1)OCCCC[C@@H](C)O2` was tested. Which cytotoxicity call did it give?
A: inactive

Q: Which cytotoxicity call does the source give for `C[C@H]1CN([C@@H](C)CO)C(=O)c2cccc(NS(=O)(=O)c3cccs3)c2O[C@H]1CN(C)S(C)(=O)=O` here?
A: inactive

Q: How did the cytotoxicity call turn out when `Cc1ccccc1S(=O)(=O)N1C[C@@H](O)COC[C@H]2O[C@@H](CC(=O)N3CCC(Cc4ccccc4)CC3)CC[C@@H]21` was run?
A: inactive

Q: Which cytotoxicity call does the source give for `COC(=O)/C=C/C(=O)OC` here?
A: inactive

Q: For `C=CCn1c(N2CCN(c3ccc(OC)cc3)CC2)nc2c1c(=O)n(C)c(=O)n2C`, which cytotoxicity call is on record?
A: inactive

Q: For `C[C@@H]1CCCCO[C@@H](CN(C)S(=O)(=O)c2ccccc2)[C@H](C)CN([C@H](C)CO)C(=O)c2cc(NC(=O)Nc3ccc(C(F)(F)F)cc3)ccc2O1`, which cytotoxicity call is on record?
A: inactive

Q: With `O=C(C[C@H]1CC[C@@H](NS(=O)(=O)c2ccc(F)cc2)[C@@H](CO)O1)NCc1ccc(Cl)c(Cl)c1` as the compound, how does the cytotoxicity call read?
A: inactive

Q: How did the cytotoxicity call turn out when `C[C@H]1CCCCO[C@H](CN(C)S(=O)(=O)c2cccs2)[C@@H](C)CN([C@@H](C)CO)C(=O)c2cc(NC(=O)Nc3ccc(C(F)(F)F)cc3)ccc2O1` was run?
A: inactive

Q: How did the cytotoxicity call turn out when `COc1ccc2c3c(n(c2c1)C)[C@H](CO)N(C[C@]13CCN(CC1)C(=O)C1CCOCC1)C(=O)C1CCOCC1` was run?
A: inactive

Q: With `C[C@@H]1CCCCO[C@H](CN(C)S(=O)(=O)c2ccccc2)[C@H](C)CN([C@@H](C)CO)C(=O)c2cc(NC(=O)Nc3ccc(F)cc3)ccc2O1` as the compound, how does the cytotoxicity call read?
A: active

Q: `C[C@@H]1CN([C@@H](C)CO)C(=O)c2cc(NC(=O)Nc3ccc(F)cc3)ccc2O[C@H]1CN(C)Cc1ccc(Cl)c(Cl)c1` was tested. Which cytotoxicity call did it give?
A: inactive

Q: How did the cytotoxicity call turn out when `COc1ccc(C[C@@H](N)C(=O)N[C@@H]2[C@@H](O)[C@@H](n3cnc4c(N(C)C)ncnc43)O[C@@H]2CO)cc1` was run?
A: active

Q: With `COc1ccc(S(=O)(=O)Nc2ccc3c(c2)C(=O)N([C@H](C)CO)C[C@H](C)[C@H](CN(C)C(=O)Nc2c(C)noc2C)OCCCC[C@@H](C)O3)cc1` as the compound, how does the cytotoxicity call read?
A: inactive

Q: With `CCCNC(=O)Nc1ccc2c(c1)C(=O)N(C)C[C@@H](OC)[C@@H](C)CN(Cc1ccc(-c3ccccn3)cc1)[C@H](C)CO2` as the compound, how does the cytotoxicity call read?
A: inactive

Q: Which cytotoxicity call does the source give for `CN(C)CCCCCCNC(=O)[C@H]1C[C@H]2C(=O)NCC(=O)N2[C@H]1c1cccc(OCCO)c1` here?
A: inactive

Q: Which cytotoxicity call does the source give for `C[C@H](CO)N1C[C@H](C)[C@@H](CN(C)C(=O)c2cccnc2)Oc2cc(-c3cccc(C#N)c3)ccc2S1(=O)=O` here?
A: inactive

Q: Which cytotoxicity call does the source give for `O=C(C[C@H]1C[C@@H]2c3cc(NC(=O)c4ccc5c(c4)OCO5)ccc3O[C@@H]2[C@H](CO)O1)NCc1cccnc1` here?
A: inactive

Q: How did the cytotoxicity call turn out when `C[C@@H]1CN([C@H](C)CO)C(=O)Cc2cc(NC(=O)Nc3cccc4ccccc34)ccc2O[C@H]1CN(C)S(=O)(=O)c1ccc(Cl)cc1` was run?
A: inactive

Q: For `O=C(O)[C@H]1C2C(=O)N3CCCO[C@@H]3[C@]23C=C[C@H]1O3` (stereo partly drawn), which cytotoxicity call is on record?
A: inactive

Q: For `C[C@H]1CN([C@@H](C)CO)C(=O)c2cccc(NS(=O)(=O)c3ccc(Cl)cc3)c2O[C@@H]1CN(C)C(=O)Nc1ccc(C(F)(F)F)cc1`, which cytotoxicity call is on record?
A: inactive

Q: Which cytotoxicity call does the source give for `Cc1ccc(S(=O)(=O)Nc2ccc3c(c2)C(=O)N([C@H](C)CO)C[C@H](C)[C@@H](CN(C)Cc2ccc(-c4ccccc4)cc2)O3)cc1` here?
A: inactive

Q: Which cytotoxicity call does the source give for `C[C@H](CO)N1C[C@H](C)[C@H](CN(C)C)OCCCC[C@H](C)Oc2ccc(NC(=O)Nc3cccc4ccccc34)cc2C1=O` here?
A: inactive

Q: How did the cytotoxicity call turn out when `COc1ccc(C(=O)NCc2ccc(OCCN(C)C)cc2)cc1OC` was run?
A: inactive

Q: `C[C@@H]1CN([C@@H](C)CO)C(=O)c2cc(NS(=O)(=O)c3ccc(Cl)cc3)ccc2O[C@@H](C)CCCCO[C@@H]1CN(C)S(=O)(=O)c1ccc(Cl)cc1` was tested. Which cytotoxicity call did it give?
A: active

Q: For `C[C@@H]1CN([C@H](C)CO)C(=O)c2cc(NC(=O)C3CC3)ccc2O[C@@H]1CN(C)C(=O)Nc1ccc2c(c1)OCO2`, which cytotoxicity call is on record?
A: inactive

Q: For `C[C@@H]1CN([C@@H](C)CO)C(=O)Cc2cc(NC(=O)Nc3ccc(C(F)(F)F)cc3)ccc2O[C@H]1CN(C)Cc1ccc(-c2ccccc2)cc1`, which cytotoxicity call is on record?
A: active

Q: With `C[C@H](CO)N1C[C@H](C)[C@H](CN(C)Cc2ccc(C(F)(F)F)cc2)Oc2ccc(NC(=O)Nc3ccc(F)cc3)cc2C1=O` as the compound, how does the cytotoxicity call read?
A: inactive

Q: Which cytotoxicity call does the source give for `Cc1noc(C)c1S(=O)(=O)Nc1ccc2c(c1)C(=O)N([C@H](C)CO)C[C@H](C)[C@@H](CN(C)Cc1ccc(Cl)c(Cl)c1)OCCCC[C@@H](C)O2` here?
A: inactive

Q: How did the cytotoxicity call turn out when `CC(C)NC(=O)N(C)C[C@H]1Oc2ccc(NS(=O)(=O)c3ccc(F)cc3)cc2CC(=O)N([C@@H](C)CO)C[C@@H]1C` was run?
A: inactive

Q: Which cytotoxicity call does the source give for `C[C@@H]1CN([C@@H](C)CO)C(=O)Cc2cc(NC(=O)CCN3CCOCC3)ccc2O[C@@H]1CN(C)CC1CC1` here?
A: inactive

Q: Which cytotoxicity call does the source give for `CC(=O)N[C@H]1[C@H](O[C@@H]2[C@@H](O)[C@H](C)O[C@@H](Oc3ccc4c(=O)c(-c5ccc(O)cc5)coc4c3)[C@@H]2O)O[C@H](CO)[C@@H](O[C@@H]2O[C@@H](C)[C@H](O)[C@@H](O)[C@H]2O)[C@@H]1O` here?
A: inactive

Q: With `C[C@H]1CN([C@@H](C)CO)C(=O)c2cccc(NC(=O)Nc3ccc(F)cc3)c2O[C@@H]1CN(C)S(=O)(=O)c1cn(C)cn1` as the compound, how does the cytotoxicity call read?
A: active

Q: For `C[C@@H]1CN([C@H](C)CO)C(=O)Cc2cc(NS(=O)(=O)c3cn(C)cn3)ccc2O[C@@H]1CN(C)C(=O)NC1CCCCC1`, which cytotoxicity call is on record?
A: inactive

Q: For `CCOc1ccc(Nc2c3ccccc3nc3ccccc23)cc1`, which cytotoxicity call is on record?
A: active

Q: With `C#CCN1[C@H](/C=C/C2CC2)[C@H](Cc2ccccc2)OC(=O)[C@@H]1Cc1ccc(-n2cc(COc3ccccc3/C=C(C)/C=C/C(=O)NO)nn2)cc1` as the compound, how does the cytotoxicity call read?
A: active

Q: For `CC(C)NC(=O)N(C)C[C@@H]1Oc2ccc(NC(=O)NC3CCCCC3)cc2CC(=O)N([C@H](C)CO)C[C@H]1C`, which cytotoxicity call is on record?
A: inactive

Q: `C[C@H]1CN([C@@H](C)CO)C(=O)c2c(c3ccccc3n2C)-c2ccccc2CO[C@@H]1CN(C)S(C)(=O)=O` was tested. Which cytotoxicity call did it give?
A: inactive

Q: Which cytotoxicity call does the source give for `COc1ccccc1S(=O)(=O)N(C)C[C@H]1Oc2cc(C#CCC(C)C)ccc2S(=O)(=O)N([C@H](C)CO)C[C@@H]1C` here?
A: inactive

Q: For `COc1cc2c(N3CCN(C(=O)Nc4ccc(OC(C)C)cc4)CC3)ncnc2cc1OCCCN1CCCCC1`, which cytotoxicity call is on record?
A: inactive

Q: For `COc1cc(N)ccn1`, which cytotoxicity call is on record?
A: active

Q: `CC(=O)O[C@@H]1[C@@H](O[C@@H]2O[C@H](CO)[C@@H](O)[C@H](O)[C@H]2O)[C@@H](O)[C@H](OC[C@H]2O[C@@H](Oc3c(-c4ccc(O)c(O)c4)oc4cc(O)cc(O)c4c3=O)[C@H](O)[C@@H](O)[C@H]2O)O[C@H]1C` was tested. Which cytotoxicity call did it give?
A: active

Q: `C[C@H](CO)N1C[C@H](C)[C@H](CN(C)C(=O)Nc2cccc3ccccc23)Oc2ccc(NC(=O)Cc3cn(C)c4ccccc34)cc2C1=O` was tested. Which cytotoxicity call did it give?
A: inactive

Q: Which cytotoxicity call does the source give for `CCCCCCCCCCCCCCCC(=O)OC[C@@H](NC(=O)C(Cl)Cl)[C@H](O)c1ccc([N+](=O)[O-])cc1` here?
A: inactive

Q: Which cytotoxicity call does the source give for `CC(C)CC#Cc1cnc2c(c1)C(=O)N([C@H](C)CO)C[C@@H](C)[C@H](CN(C)S(=O)(=O)c1cccs1)O2` here?
A: inactive

Q: For `Cc1noc(C)c1NC(=O)Nc1ccc2c(c1)C(=O)N([C@@H](C)CO)C[C@@H](C)[C@H](CN(C)C(=O)Nc1ccc3c(c1)OCO3)OCCCC[C@H](C)O2`, which cytotoxicity call is on record?
A: inactive

Q: How did the cytotoxicity call turn out when `C[C@H]1CN([C@@H](C)CO)C(=O)c2c(c3ccccc3n2C)-c2ccccc2CO[C@@H]1CN(C)Cc1ccc(Cl)c(Cl)c1` was run?
A: inactive

Q: How did the cytotoxicity call turn out when `C[C@H](CO)N1C[C@H](C)[C@H](CN(C)C(=O)Nc2ccc(C(F)(F)F)cc2)OCCCC[C@H](C)Oc2ccc(N(C)C)cc2C1=O` was run?
A: inactive

Q: How did the cytotoxicity call turn out when `C[C@@H]1CN([C@@H](C)CO)C(=O)Cc2cc(NC(=O)C3CC3)ccc2O[C@@H]1CN(C)S(=O)(=O)c1ccccc1` was run?
A: inactive

Q: How did the cytotoxicity call turn out when `C[C@@H]1CCCCO[C@H](CN(C)CC2CCCCC2)[C@@H](C)CN([C@H](C)CO)C(=O)c2cc(NC(=O)CCC(F)(F)F)ccc2O1` was run?
A: inactive

Q: Which cytotoxicity call does the source give for `COc1ccc2c3c(n(c2c1)C)[C@@H](CO)N(CC1CCCC1)C[C@]13CCN(CC1)C(=O)Nc1ccccc1` here?
A: active

Q: How did the cytotoxicity call turn out when `C[C@@H]1CN([C@@H](C)CO)C(=O)c2cc(NC(=O)Cc3ccccc3)ccc2O[C@@H](C)CCCCO[C@H]1CN(C)Cc1ccccc1` was run?
A: inactive

Q: `C[C@H](CO)N1C[C@H](C)[C@@H](CN(C)CC2CCCCC2)OCCCC[C@H](C)Oc2ccc(NC(=O)c3ccncc3)cc2C1=O` was tested. Which cytotoxicity call did it give?
A: inactive

Q: For `COc1ccc(NC(=O)N(C)C[C@@H]2Oc3ccc(NS(C)(=O)=O)cc3CC(=O)N([C@H](C)CO)C[C@@H]2C)cc1`, which cytotoxicity call is on record?
A: inactive
